Out of some 190,000 compounds screened, about 1,300 (0.68%) were called active. For the sample, actives were picked, then their nearest neighbours and some compounds at random. A number with no mark means an inactive call. Rule as the data show it: active = inhibition above about 50%; inactive = the rest.
These compounds were tested against Mannose-6-phosphate isomerase (Homo sapiens) (UniProt P34949) (assay: MPI inhibition at elevated mannose 6-phosphate – biochemical, fluorescence intensity, high mannose 6-phosphate, primary screen (AID 1220)). Settings: recombinant PMI enzyme, coupled fluorescence intensity; at 20 µM; active compounds read high.
Mannose-6-phosphate isomerase (Homo sapiens), sequence (P34949 whole entry, looked up): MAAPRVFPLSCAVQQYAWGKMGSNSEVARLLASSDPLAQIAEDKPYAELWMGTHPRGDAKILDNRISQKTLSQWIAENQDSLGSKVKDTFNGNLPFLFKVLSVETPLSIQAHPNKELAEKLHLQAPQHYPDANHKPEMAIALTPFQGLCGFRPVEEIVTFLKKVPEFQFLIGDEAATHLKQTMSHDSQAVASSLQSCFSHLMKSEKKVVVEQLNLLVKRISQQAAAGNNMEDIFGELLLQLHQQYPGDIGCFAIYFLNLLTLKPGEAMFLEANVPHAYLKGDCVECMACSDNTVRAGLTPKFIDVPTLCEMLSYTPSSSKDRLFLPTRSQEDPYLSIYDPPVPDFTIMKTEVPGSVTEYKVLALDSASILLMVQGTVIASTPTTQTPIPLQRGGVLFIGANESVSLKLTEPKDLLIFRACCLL
`CC(=O)c1ccc(N(C)C)c2c(N(C)C)cccc12` showed an inhibition of 38.5%.
For `COc1cc(NC(C)CCCN)c2ncccc2c1Oc1ccccc1` (stereo not drawn), the inhibition was 56.6% (active).
For `COc1ccc(C=C2C(=O)c3ccccc3C2=O)cc1O`, the inhibition was 60.8% (active).
`CCCCC(=O)Nc1cc2nn(-c3ccc(OC)cc3)nc2cc1C` was tested, and the inhibition was 10.9%.
`O=C(COc1ccccc1)N(Cc1cc2ccccc2[nH]c1=O)CC1CCCO1` (stereo not drawn) showed an inhibition of 0.7%.
`CCOc1cc(NC(=S)Nc2ccc(Cl)cc2)c(OCC)cc1NC(C)=O` was tested, and the inhibition was 55.9% (active).
With `O=C1NC(c2ccccc2)=C(c2nc3ccccc3s2)C(c2ccccc2)N1` (stereo not drawn) the inhibition was 14.1%.
With `O=C1CN(CC(=O)N2CCCCC2)c2ccccc2O1` the inhibition was 51.6% (active).
`O=C(NCc1ccco1)C(C(=O)c1ccccc1)n1ccccc1=O` (stereo not drawn) was tested, and the inhibition was 1%.
With `COc1cccc(C(=O)C2CCCN(C(=O)c3cccc(C#CC(C)(C)O)c3)C2)c1` (stereo not drawn) the inhibition was 13%.
Work on `CCOC(=O)C(NC(=O)Nc1ccccc1)(OCC)C(F)(F)F` (stereo not drawn) yielded an inhibition of 5.2%.
`CC(=O)NNc1cc(N2CCOCC2)nc(N2CCOCC2)n1` gave an inhibition of 11.3%.
Compound `N/C(=N\OS(=O)(=O)c1ccccc1)c1ccncc1` has an inhibition of -14.4%.
`COc1ccc(N2CCn3c2nc2c3c(=O)n(CCCc3ccccc3)c(=O)n2C)cc1` showed an inhibition of -5.3%.
`Cn1c(-c2ccccc2)c(C(=O)CCl)c2ccccc21` gave an inhibition of -33.5%.
`O=C(NCCc1ccccc1)c1ccccc1F` was tested, and the inhibition was 8.3%.
Work on `CNc1oc(-c2ccc(Cl)cc2)nc1C#N` yielded an inhibition of 0.9%.
`COc1ccc(C(=O)O/N=C(/C)c2cccs2)cc1` gave an inhibition of -4.4%.
In the case of `COc1ccc(OC)c(S(=O)(=O)Nc2ccccc2SC)c1`, the inhibition was 57.1% (active).
`CC(C)C(=O)N(Cc1ccc(F)cc1)Cc1nc2ccccc2c(=O)[nH]1` gave an inhibition of 4.6%.
Compound `Cc1cc(C)c2nc(N)sc2c1` has an inhibition of 7.6%.
`Cc1[nH]c(=S)sc1Cc1ccc(F)cc1` showed an inhibition of 6.5%.
`Nc1ccc(Br)cc1C(=O)O` showed an inhibition of 1.2%.
With `CC(C)CC(=O)OCc1cn(-c2ccccc2)nn1` the inhibition was -8.7%.
With `CC(C)c1ccc(/C=N/Nc2cc(N3CCOCC3)nc(N3CCOCC3)n2)cc1` the inhibition was 68.6% (active).
Compound `O=C(Nc1ccc2oc(-c3ccc(F)cc3)nc2c1)c1ccccc1F` has an inhibition of 1%.
`CC(NC(=O)COC(=O)CC(c1ccccc1)c1ccccc1)c1ccccc1` (stereo not drawn) gave an inhibition of 7.9%.
`CCOc1ccc(NC(=O)c2ccccc2O)cc1` was tested, and the inhibition was -0.8%.
`COc1cccc(CNC(=O)c2nnn(-c3ccc(OC(F)(F)F)cc3)c2N)c1` showed an inhibition of -5.4%.
In the case of `Cc1ccc2nc(C)/c(=N\O)c(C)nc2c1`, the inhibition was 2.2%.
`COc1ccc(-n2ccnc2SCC(=O)NCc2ccco2)c(OC)c1` showed an inhibition of 5.5%.
`CC1Cc2ccccc2N1c1ncnc2c1nnn2Cc1ccccc1Cl` (stereo not drawn) was tested, and the inhibition was -1.3%.
Compound `COc1ccc2nc3ccccc3nc2c1NC(=O)c1ccc(Cl)cc1` has an inhibition of 23%.
For `Cc1onc(-c2ccccc2Cl)c1C(=O)N1CCOC12CCCCC2`, the inhibition was -6.1%.
With `Cc1ccc(/C=C/C(=O)c2ccccc2)cc1` the inhibition was 11.2%.
With `Cc1nn(-c2ccccn2)c2c1C(=O)C(Br)CC2` (stereo not drawn) the inhibition was 72.9% (active).
With `COCc1c(C(=O)N/N=C/c2cccc3ccccc23)nnn1-c1nonc1N` the inhibition was -11.8%.
`CC(C)n1nnnc1SCC(=O)NCc1ccc2c(c1)OCO2` was tested, and the inhibition was -4.5%.
With `O=C(c1cccc2cccc(O)c12)N1CCCCC1` the inhibition was 63.7% (active).
With `O=C(Nc1cccc(S(=O)(=O)Nc2ccccc2Cl)c1)c1ccc(Cl)nc1` the inhibition was 7.3%.
With `COCCCn1c(=N)c(C(=O)NCC2CCCO2)cc2c(=O)n3cccc(C)c3nc21` (stereo not drawn) the inhibition was 53.6% (active).
`Cc1ccc(C2C3CN(C(C)C)CC=C3C(C#N)=C(N)C2(C#N)C#N)cc1` (stereo not drawn) showed an inhibition of 24.4%.
With `O=C(/C=C/c1ccc(-c2ccccc2[N+](=O)[O-])o1)c1ccc(Br)cc1` the inhibition was -32.8%.
`COc1cc(CN2CCC(C(=O)NC3CCCC3)CC2)ccc1O` showed an inhibition of 3.5%.
Compound `O=C1c2ccccc2C(=O)c2c1cccc2N1CCCC1` has an inhibition of 19.4%.
In the case of `CC1CCN(c2ccccc2N)CC1`, the inhibition was 2%.
Work on `c1ccc2c(c1)NC1(CCCCC1)n1c-2nc2ccccc21` yielded an inhibition of 8.3%.
Work on `COc1ccc(NC(=O)N2CCN(S(C)(=O)=O)CC2)cc1OC` yielded an inhibition of 14%.
`Cc1ccc(O)c(-c2cc(C(F)(F)F)[nH]n2)c1` was tested, and the inhibition was 3.7%.
In the case of `CC(=O)OCCCNc1cc(Sc2ccc(Cl)cc2)c2nonc2c1[N+](=O)[O-]`, the inhibition was 56.3% (active).
In the case of `O=C(O)c1ccccc1NS(=O)(=O)c1ccc2c3c(cccc13)C(=O)N2`, the inhibition was -2%.
`Cc1ccc(N=c2ssnc2Cl)cc1` gave an inhibition of 49.8%.
In the case of `O=C(CNCC1CCCO1)N1CCN(S(=O)(=O)c2ccc3ccccc3c2)CC1` (stereo not drawn), the inhibition was -1.2%.
With `CNC(=O)c1ccc(-c2sc3nc(N4CCOCC4)c4c(c3c2N)CCCC4)o1` the inhibition was 55.4% (active).
With `Cc1ccn2cc(C(=O)Nc3nnc(C)s3)nc2c1` the inhibition was 51.4% (active).
Compound `CCCCNC(=S)Nc1cccc2cnccc12` has an inhibition of 3.6%.
With `O=C(c1ccncc1)N(c1ccc2oc3c(c2c1)CCCC3)S(=O)(=O)c1cccc([N+](=O)[O-])c1` the inhibition was 6%.
For `COc1ccc(-n2cc(CNCCCn3ccnc3)c(-c3ccccc3Cl)n2)cc1`, the inhibition was 1.9%.
For `CCN1CCC(NC(=O)Nc2ccc(F)cc2F)CC1`, the inhibition was -11.5%.
In the case of `Cc1ccc(NC(=O)CN2C(=O)NC(C)(CCc3ccccc3)C2=O)cc1` (stereo not drawn), the inhibition was 26.7%.
In the case of `CCN=c1scc(C)n1/N=C/c1ccsc1`, the inhibition was 2.6%.
`COc1ccc(/C=N/Nc2nnc(C)n2N)cc1OC` was tested, and the inhibition was 67.2% (active).
In the case of `c1ccc(N2CCN(Cc3ccnc4ccccc34)CC2)cc1`, the inhibition was -101%.
`O=C(Cc1ccc(Cl)c(Cl)c1)Nc1cccc2ncccc12` showed an inhibition of 8.6%.
For `COc1cc(-c2cc(N)n(S(=O)(=O)c3ccccc3)n2)cc(OC)c1OC`, the inhibition was -2.1%.
`O=C(NCc1ccc2c(c1)OCO2)Nc1ccc2nsnc2c1` gave an inhibition of 26.7%.
With `Cc1ccc2c(c1)c1c(n2CC(O)CNC(C)(C)C)CCCC1` (stereo not drawn) the inhibition was 27.9%.
For `CC(=O)N1C(=O)C2(C(C#N)=C(N)Oc3c2c(C)nn3-c2ccccc2)c2ccccc21` (stereo not drawn), the inhibition was 62.8% (active).

Reference: PubChem BioAssay AID1220 (Sanford-Burnham Center for Chemical Genomics, 2008)
